KAT2A inh: GCN5L2 (KAT2A) acetyltransferase inhibition; 390,000 compounds, 0.21% hits; AID 504327; GCN5L2 HAT assay, ThioGlo1 CoA-SH fluorescence; Q92830; Potency, µM (doses to about 58.9 µM), inactives show top-dose activity change, negative = inhibition, usual class: inhibitors
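qHTS, 1536-well. 20nM enzyme, pH 7.5 HEPES/EDTA/Tween-20 buffer; 15 min compound preinc., RT. Start: 75uM H3(1-25), 70uM AcCoA, 50uM ThioGlo1. Read Ex340/Em540 at t=0 (autofluorescence flag) and t=20 min.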
Sfp inh: inhibitors of Bacillus subtilis Sfp phosphopantetheinyl transferase | Q9F4F7 | Biochemical Sfp PPTase activity, qHTS | Potency, µM, without a hit: largest response in the series, negative = inhibition, actives largely listed as inhibitors | 310,000 compounds, 3.5% hits | AID 1490;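 further: the enzyme is Sfp with the accession as filed and its product quenches rhodamine fluorescence; 0% = enzyme reaction without inhibitor and -100% = no enzyme wells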
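With Hepes-Na pH 7.6 buffer containing 10 mM MgCl2, Sfp (15 nM) modified BHQ-2-YbbR (12.5 uM) using rhodamine-CoA (5 uM). Two reads 30 minutes apart at 525/598 nm yielded each well's rate.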
TrxR1 substrate: is turned over as a substrate by rat TrxR1; purified TrxR1 substrate turnover, NADPH consumption readout; Potency, µM (top dose mostly 114 µM), for the others: at the highest dose activity change, negative = substrate turnover; 390,000 compounds, 0.01% hits; further: nearly all actives have a fitted effect of over 50% in size
Target sequence (O89049 whole entry, looked up): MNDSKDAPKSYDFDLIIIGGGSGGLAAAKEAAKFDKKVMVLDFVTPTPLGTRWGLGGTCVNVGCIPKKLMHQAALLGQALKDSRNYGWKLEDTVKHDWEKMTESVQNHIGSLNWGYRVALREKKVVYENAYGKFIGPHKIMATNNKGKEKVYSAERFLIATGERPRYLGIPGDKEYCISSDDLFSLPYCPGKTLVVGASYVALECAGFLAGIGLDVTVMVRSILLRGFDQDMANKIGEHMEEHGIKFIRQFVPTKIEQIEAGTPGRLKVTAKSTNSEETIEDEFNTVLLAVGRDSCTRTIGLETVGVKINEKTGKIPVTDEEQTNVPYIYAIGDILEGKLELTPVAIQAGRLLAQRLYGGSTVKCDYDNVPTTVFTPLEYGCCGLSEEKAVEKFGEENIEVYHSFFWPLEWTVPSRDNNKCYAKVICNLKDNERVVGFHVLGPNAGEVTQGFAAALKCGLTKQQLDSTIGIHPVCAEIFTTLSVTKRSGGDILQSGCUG
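Rat TrxR1, dispensed at 90 nM, was prereduced with 400 uM NADPH (final) for 5 min at ~22 deg C, then incubated with compound 15 min before 400 uM selenite. A first-read NADPH fluorescence drop versus no-compound background flagged substrates.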
TrxR1 inh: rat TrxR1 inhibition; O89049; recombinant rTrxR1, NADPH fluorescence consumption, selenite substrate; Potency, µM (top dose mostly 114 µM), inactives show top-dose activity change, negative = inhibition, actives largely listed as inhibitors; 390,000 compounds, 1% hits; further: nearly all actives have a fitted effect of over 65% in size
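Rat TrxR1 (90 nM in the dispensed reagent) was pre-reduced with 400 uM NADPH for 5 min at room temperature, then incubated with compound for 15 min. After 400 uM selenite was added, NADPH fluorescence (Ex 340/Em 450 nm) was followed for 8 min.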
VDR inhibitor: vitamin D3 receptor (human) inhibition | VDR-SRC2-3 peptide fluorescence polarization, 2 h | P11473 | 400,000 compounds, 0.93% hits | AID 504847 | Potency, µM, for the others: max response, negative = inhibition, usual class: inhibitors
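FP read-out; VDR + SRC2-3 coactivator peptide; 23 nl compound by pintool; 2 h RT incubation; reagents held at 4 deg C, protected from light.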
GLS inh: inhibitors of human glutaminase (GLS); 410,000 compounds, 0.21% hits; Potency, µM (highest dose often 45.5 µM), without a hit: top-dose activity change, negative = inhibition, usual class: inhibitors; O94925; GLS enzymatic activity, qHTS titration
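Read-out is an Amplex red fluorescence increase coupled through glutamate oxidase and HRP, measured before and after 30 min room-temperature incubation. hKGA is in 45 mM KH2PO4 (pH 8.2) with 0.02% Tween-20; glutamine added as 1mM solution.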
* marks the source's active call; other numbers are inactive results; ? = inconclusive; · = no result given; ! = not active in a repeat; [ ] = another dose, or the depositor's remark. A selection: hits, their analogues and other compounds. The true share with any hit is near 3.8%. The call rests on the fitted dose curve; in most records, active means well fitted curve in the direction sought with a large enough effect; inconclusive means small, poorly fitted or top-dose-only effect, or another doubt; inactive means no such curve, though single readings can be large; an effect the other way counts as inactive or inconclusive. Unless noted, on the % scale 0 is the no-effect control and ±100 the full control effect; potency means the concentration at half of the fitted maximal effect.

SMILES | KAT2A inh | Sfp inh | TrxR1 substrate | TrxR1 inh | VDR inhibitor | GLS inh
O=C1N=C(N2CCOCC2)S/C1=C1\C(=O)N(Cc2ccccc2)c2ccccc21 | 1% | -8% | 1% | 15% | -5% | 1%
CCNc1nc(NCC)n2c(SC(C(=O)Nc3cc(C)ccc3OC)c3ccccc3)nnc2n1 (configuration not stated) | -4% | 50µM* | -12% | -2% | -9% | 9%
Cc1ccc(-c2nnn(CC(=O)N3CCC(C)CC3)n2)o1 | -4% | 22% | 11%[57.1 µM] | -10%[57.1 µM] | 0% | -1%
CN(C)S(=O)(=O)c1cccc(C(=O)C2=C3SC=C(c4ccccc4)N3CC2)c1 | -5% | 56µM* | 3% | ? | 2% | -3%
CCSC(=O)N1CCN(/[N+]([O-])=N/Oc2ccc([N+](=O)[O-])cc2[N+](=O)[O-])CC1 | · | · | 2% | 11µM* | · | ·
COc1ccc(-c2n[nH]c(=S)n2-c2ccc3c(c2)OCCO3)cc1 | 0% | ? | 3% | -13% | -20% | -9%
COc1ccc(-n2nc(C(=O)NCC(=O)Nc3cccc(Cl)c3)c3ccccc3c2=O)cc1OC | -6% | 56µM* | -3%[57.1 µM] | 3%[57.1 µM] | 2% | 16%
Nc1ccccc1C(=O)CC(N)C(=O)O (configuration not stated) | · | 100µM*! | · | · | · | ·
CN(C)C(=S)N=c1ssc(=S)n1Cc1ccccc1 | · | · | -9% | ? | 40µM* | 2%
O=C(CCS(=O)(=O)c1ccc(Cl)cc1)Nc1ccccc1Br | -7% | 7% | -1%[57.1 µM] | 3%[57.1 µM] | 5% | -14%
COc1ccccc1CNc1ccnc(-c2ccccc2OC)n1 | ? | 79µM* | · | · | ? | ·
O=C(c1cc(-c2ccco2)on1)N1CCc2ccccc2C1 | ? | 45µM* | -8% | 32µM* | -2% | -6%
COc1cccc(CNC(=O)Cn2nc3c(cc2=O)CCCC3)c1OC | 2% | · | -7%[57.1 µM] | 5%[57.1 µM] | 9% | 2%
CC(C)N1CSC(=S)N(Cc2ccccc2)C1 | 0% | -6% | 4% | ? | 79µM* | ?
NC(=O)CC(NC(=O)Cc1cccc2ccccc12)c1ccc(NCc2ccc(F)cc2)c([N+](=O)[O-])c1 (configuration not stated) | 21% | -27% | -2% | 14% | -21% | 1%
CC(/C=C/c1ccco1)=N/NC(=O)CNc1ccccc1C | -1% | 50µM* | 0%[57.1 µM] | -7%[57.1 µM] | ? | -2%
COc1ccc(OC)c(NC(=O)c2c(NCc3cccs3)sc3c2CCCC3)c1 | -13% | · | -5% | 45µM* | -14% | 1%
Cn1ccnc1CN1CCN(C(=O)c2cc(COc3ccc(F)c(F)c3)on2)CC1 | -4% | 5% | -8% | -15% | -7% | 5%
Cn1nnnc1SCCNCc1cc(Cl)ccc1OCc1ccccc1 | -6% | -1% | -8% | -13% | 12% | 2%
O=C(NCc1ccccc1)[C@@H]1CCCN1C(=O)[C@@H]1CCCN1C(=O)c1cccs1 | · | · | · | · | · | 2%
COc1ccc(C=C2SC(=S)N(CCCC(=O)Nc3ccc(C(=O)O)c(O)c3)C2=O)cc1OC | · | · | · | · | · | 28%
CC(=O)C1=C(C)NC(SCC(=O)c2ccc(F)cc2)=C(C#N)C1CC(C)C (configuration not stated) | -19% | 14µM* | 5%[57.1 µM] | -38% | -22% | 3%
O=C1CCC(c2ccccc2)c2ccccc21 (configuration not stated) | · | · | 2% | 18% | -3% | 3%
N#CC1=C(N)Oc2ccc3ccccc3c2C1c1cccnc1 (configuration not stated) | 14% | 2% | -2% | 9% | 0% | 3%
Nc1ccc2c(c1)C(=O)Cc1ccccc1S2 | -1% | 2% | 5%[57.1 µM] | 5%[57.1 µM] | -17% | -2%
SMILES | KAT2A inh | Sfp inh | TrxR1 substrate | TrxR1 inh | VDR inhibitor | GLS inh
COc1cc(NC(=O)CCS(=O)(=O)c2nc(-c3cccs3)cc(C(F)(F)F)n2)cc(OC)c1OC | -7% | · | -3% | ? | ? | 7%
COc1ccc(CN2CCc3cc(OC)c(OC)cc3C2)cc1O | -5% | -15% | 1% | 2% | 2% | 16%
COC(=O)c1ccccc1NC(=S)NC(=O)c1ccc2c(c1)OCO2 | ? | -14% | 2% | 8.9µM* | ? | 1%
O=C(NNS(=O)(=O)c1ccc([N+](=O)[O-])cc1)c1ccc2ccccc2c1O | -7% | -11% | -9% | 1% | 3% | -18%
COc1cc2c(ccc3cc(OC)c(OC)c(O)c32)cc1O | -16% | -7% | 5% | -7% | 6% | 7.9µM*
Cc1cc(C)c2c(=O)[nH]c(SCC(=O)Nc3ccccc3)nc2n1 | -6% | -20% | -1% | 3% | -15% | 0%
COc1ccc(C2C(C#N)=C(N)OC3=C2C(=O)CCC3)cc1Cn1nc(C)c([N+](=O)[O-])c1C (configuration not stated) | -14% | 3% | -10% | -14% | -11% | 6%
Cn1nnnc1Sc1ncnc2scc(-c3ccc[nH]3)c12 | 1% | · | -2% | 50µM* | ? | 3%
CCOC(=O)c1c(NC(=O)/C=C/C(=O)O)sc(C)c1-c1ccc(C(C)(C)C)cc1 | ? | -12% | -11% | -13% | 20µM* | -1%
C=CCn1c(NC(=O)c2ccccc2Cl)c(C#N)c2nc3ccccc3nc21 | 1% | 79µM* | ? | ? | 35µM* | 2%
CN(C)c1ncnc2c1NC1=C(S2)C(=NCCCC(=O)O)CC(C)(C)C1 | -8% | 22µM* | -4%[11.4 µM] | ? | ? | -12%
COc1ccc(C(=O)C(OC(=O)CNC(=O)c2ccco2)c2ccccc2)cc1 (configuration not stated) | -22% | 79µM* | 2% | -21% | 2% | -3%
Cc1[nH]ncc1Nc1c(C(C)C)cccc1C(C)C | · | · | · | · | · | 29%
Cc1ccc(NCCC(=O)c2cccs2)cc1C | -1% | 11% | 13%[57.1 µM] | 4.5µM* | ? | 1%
CCOC(=O)CNC(=O)CSc1nc(-c2ccccc2)ns1 | -4% | 18µM* | -6%[57.1 µM] | 47%[57.1 µM] | ? | ?
CC(=O)NC1=C(NC2CCS(=O)(=O)C2)C(=O)c2ccccc2C1=O (configuration not stated) | -17% | 32µM* | -17% | ? | ? | 15%
Fc1ccc2c(c1)C1C=CCC1C(c1cc3c(cc1Br)OCO3)N2 (configuration not stated) | -10% | ? | 8%[57.1 µM] | 7% | -12% | 6%
O=C(O)CCNc1nc(C(F)(F)F)nc2ccccc12 | -6% | 19% | 1% | 5% | 12% | -2%
Cc1ccc(OCc2nnc(NC(=O)OCC(C)C)s2)c(C)c1 | 0% | -8% | · | · | · | ·

Screening results deposited in PubChem BioAssay by National Center for Advancing Translational Sciences (NCATS).
